Records with an inconclusive call do not appear. Active and inactive are the calls of the source. Calls come from the whole dose curve; as a rule, active = well fitted inhibition curve with a large enough effect; inconclusive = small, poorly fitted or top-dose-only effect; inactive = flat fitted curve, though single readings scatter. Where a SMILES comes first, the peptide text is derived from it.
Legend:
[1] = target: Glutathione peroxidase 1 (Homo sapiens) (UniProt P07203); assay: Primary qHTS Assay for Inhibitors of Recombinant Selenoprotein Glutathione Peroxidase 1 (GPX1) (AID 1845191); note: nearly all actives have a fitted effect of over 65% in size
Glutathione peroxidase 1 (Homo sapiens), sequence (P07203 whole entry, looked up): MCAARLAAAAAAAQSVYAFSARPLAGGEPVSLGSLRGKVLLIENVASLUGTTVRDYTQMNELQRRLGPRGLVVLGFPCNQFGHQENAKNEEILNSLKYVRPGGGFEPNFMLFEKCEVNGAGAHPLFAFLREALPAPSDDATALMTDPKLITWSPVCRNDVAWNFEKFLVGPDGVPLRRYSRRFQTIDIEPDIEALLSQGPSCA
Outline: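 GPX1 10 nM, GR 100 nM, GSH 1 mM, NADPH 0.5 mM, CHP 0.5 mM (final). 30-min cpd preincubation, RT. Ex340/Em450 read t=0, t=15 min.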

[2] = target: Phospholipid hydroperoxide glutathione peroxidase GPX4 (Homo sapiens) (UniProt P36969); assay: Primary qHTS Assay for Inhibitors of Recombinant Selenoprotein Glutathione Peroxidase 4 (GPX4) (AID 1845192); note: nearly all actives have a fitted effect of over 65% in size; for activity change, negative = inhibition: series mostly up to about 50 µM; % is set by controls: 0 for no effect and ±100 for the full control effect
Phospholipid hydroperoxide glutathione peroxidase GPX4 (Homo sapiens), sequence (P36969 whole entry, looked up): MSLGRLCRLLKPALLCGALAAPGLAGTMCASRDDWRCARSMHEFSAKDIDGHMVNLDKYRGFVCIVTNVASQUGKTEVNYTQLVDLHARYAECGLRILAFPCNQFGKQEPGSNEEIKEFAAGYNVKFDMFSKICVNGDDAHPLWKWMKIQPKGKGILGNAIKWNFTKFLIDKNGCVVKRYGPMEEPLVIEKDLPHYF
Outline: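 qHTS, GR-coupled: GPX4 200 nM + cpd 30 min RT → GSH 1 mM, NADPH 0.5 mM, GR 100 nM → CHP 0.5 mM start; fluor 340/450 at t0 and t15 min; no-enzyme wells as control.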

[3] = target: Luciferin 4-monooxygenase (Photinus pyralis) (UniProt P08659); assay: Primary firefly luciferase (FLuc) qHTS assay for identification of artifact compounds. (AID 1845220); note: nearly all actives have a fitted effect of over 60% in size;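 for activity change, negative = inhibition: series mostly up to about 54 µM; plate controls were DMSO vehicle for no effect and no enzyme for full effect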
Outline: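 qHTS, 15 min compound preincubation with substrate (10 uM luciferin, 10 uM ATP) at RT, then 10 nM FLuc; 5 min; luminescence; % inhibition vs no-enzyme/DMSO controls, 4-parameter Hill fit.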

CC1(CCC(=O)O)C(=O)C=CC23CC4CC(OC4(C)C2O)C13 (stereo unspecified)
inactive: Potency [1] | Potency [2] | Potency [3]

Cc1nc2c(-c3cnc(N)nc3)nc(N3CCOCC3)nc2n1C(C)C
inactive: Potency [1] | Potency [2] | Potency [3]

C=C1CC[C@H]2[C@@](C)(CCC(O)[C@@]2(C)CO)[C@@H]1C/C=C(/C(=O)O)C(O)CO (stereo partly specified)
inactive: Potency [1] | Potency [2] | Potency [3]

CC1=C2C(=O)C=C(CO)[C@@H]2[C@H]2OC(=O)[C@H](C)[C@@H]2[C@@H](O)C1
inactive: Potency [1] | Potency [2] | Potency [3]

C=CC(C)(C)C1(CC2NC(=O)C3CCCN3C2=O)C(=O)Nc2cc3c(cc21)C=CC(C)(C)O3 (stereo unspecified)
inactive: Potency [1] | Potency [2] | Potency [3]

COc1cccc2c1CCC[C@H]2CN(C)CCc1ccc2ccoc2c1
inactive: Potency [1] | Potency [2] | Potency [3]

C/C=C(\C)C(=O)O[C@H]1[C@H](O)[C@]2(COC(C)=O)[C@H](O)C[C@]3(C)C(=CCC4[C@@]5(C)CC[C@H](O[C@@H]6O[C@H](C(=O)O)[C@@H](O[C@@H]7O[C@H](CO)[C@@H](O)[C@H](O)[C@H]7O)[C@H](O)[C@H]6O[C@@H]6O[C@H](CO)[C@@H](O)[C@H](O)[C@H]6O)[C@](C)(CO)C5CC[C@]43C)[C@@H]2CC1(C)C (stereo partly specified)
inactive: Potency [1] | Potency [2] | outcome [3] inactive [at 11.6 µM]

CC(=O)O[C@@H]1[C@H](O[C@@H]2OC[C@](O)(CO)[C@H]2O)[C@@H](O[C@@H]2O[C@@H](C)[C@H](O)[C@@H](O)[C@H]2O)[C@H](OC(=O)[C@]23CCC(C)(C)C[C@H]2C2=CCC4[C@@]5(C)C[C@H](O)[C@H](O[C@@H]6O[C@H](C(=O)O)[C@@H](O)[C@H](O)[C@H]6O)[C@@](C)(C(=O)O)C5CC[C@@]4(C)[C@]2(C)CC3)O[C@@H]1C (stereo partly specified)
inactive: Potency [1] | Potency [2] | activity change, negative = inhibition [3] 3.99% [at 11.6 µM]

CC1(C)CC[C@]2(C(=O)O)CC[C@]3(C)C(=CCC4[C@@]5(C)C[C@@H](O)[C@H](O)C(C)(C)C5CC[C@]43C)[C@@H]2[C@@H]1O (stereo partly specified)
inactive: Potency [1] | Potency [2] | Potency [3]

COc1cc(C[C@H]2COC(=O)[C@@H]2Cc2ccc(O)c(OC)c2)ccc1O
inactive: Potency [1] | Potency [2] | Potency [3]

NC(=O)[C@H]1CCCCc2c1[nH]c1ccc(Cl)cc21
inactive: Potency [1] | Potency [2] | Potency [3]

C[C@@H](O)[C@H](N)C(=O)N1CCC[C@H]1C(=O)N1CCC[C@H]1C(=O)N[C@H](C(N)=O)[C@@H](C)O (H-TPPT-NH2)
inactive: outcome [1] inactive [at 9.52 µM] | activity change, negative = inhibition [2] 2.51% [at 9.73 µM] | activity change, negative = inhibition [3] 3.24% [at 11.6 µM]

C=C[C@](C)(CC/C=C(\C)C(=O)O)O[C@@H]1OC[C@H](O)[C@H](O)[C@H]1O
inactive: Potency [1] | Potency [2] | Potency [3]

COC(=O)C1=CO[C@@H](O[C@@H]2O[C@H](CO)[C@@H](O)[C@H](O)[C@H]2O)[C@@H]2[C@@H](C(=O)OC)[C@@H](O)C(O)[C@H]12 (stereo partly specified)
inactive: Potency [1] | Potency [2] | Potency [3]

C=C1CC2(C(=O)O)CC1CCC2C1(C)CCCC2(C)C(=O)OC(O)C21 (stereo unspecified)
inactive: Potency [1] | Potency [2] | Potency [3]

C=C1CCC2(OC1)OC1CC3C4CC=C5CC(O)CC(O[C@@H]6OC[C@@H](O)[C@H](O)[C@H]6O)C5(C)C4CCC3(C)C1(O)C2C (stereo partly specified)
inactive: Potency [1] | Potency [2] | Potency [3]

COc1cc(/C=C/C(=O)OC2CC(OC(C)=O)C(OC(C)=O)C3C2CCC2C(=O)OC(c4ccoc4)CC23C)ccc1O[C@@H]1O[C@H](CO)[C@@H](O)[C@H](O)[C@H]1O (stereo partly specified)
inactive: Potency [1] | Potency [2] | Potency [3]

COc1cc(C(C)=O)ccc1O[C@@H]1O[C@H](CO[C@@H]2O[C@@H](C)[C@H](O)[C@@H](O)[C@H]2O)[C@@H](O)[C@H](O)[C@H]1O
inactive: Potency [1] | Potency [2] | Potency [3]

CCCC(N[C@@H](C)C(=O)N1[C@H](C(=O)O)C[C@@H]2CCCC[C@@H]21)C(=O)OCC (stereo partly specified)
inactive: Potency [1] | Potency [2] | Potency [3]

O=C(NN1CCCCC1)c1nn(-c2ccc(Cl)cc2Cl)c(-c2ccc(C#Cc3ccc(C(F)(F)F)cc3)s2)c1CNS(=O)(=O)N1CCCC1
inactive: Potency [1] | Potency [2] | Potency [3]

CC1=C(C)C(=O)OC(C(C)C2C(O)CC3C4C5OC5C5(O)CC(OC6OC(CO)C(O)C(O)C6O)CC(O)C5(C)C4CCC32C)C1 (stereo unspecified)
inactive: Potency [1] | Potency [2] | Potency [3]

Cc1[nH]cnc1C1CCN(c2nc3cccc4c3n2CCC4=O)CC1
inactive: Potency [1] | Potency [2] | Potency [3]

COC(=O)C1=COC(OC2OC(CO)C(O)C(O)C2O)C2C1CC(OC(=O)C(O)CC(=O)O)C2C (stereo unspecified)
inactive: Potency [1] | Potency [2] | Potency [3]

COC1C2=C(COC2=O)C2(C)CCCC(C)(CO)C2C1OC(=O)c1ccccc1 (stereo unspecified)
inactive: Potency [1] | Potency [2] | Potency [3]

C=C1C(=O)OC2CC(C)=C(C(C)CCCO[C@@H]3O[C@H](CO)[C@@H](O)[C@H](O)[C@H]3O)C(O)C12 (stereo partly specified)
inactive: Potency [1] | Potency [2] | Potency [3]

C[C@@H]1O[C@@H](O[C@H]2[C@H](O[C@H]3CO[C@@H](O[C@H]4CC[C@@]5(C)C(CC[C@]6(C)C5CC[C@]57OC[C@@]8(CC[C@](C)(CO)CC85)[C@H](O)C[C@]76C)C4(C)C)[C@H](O[C@@H]4O[C@H](CO)[C@@H](O)[C@H](O)[C@H]4O)[C@H]3O)O[C@H](CO)[C@@H](O)[C@@H]2O)[C@H](O)[C@H](O)[C@H]1O (stereo partly specified)
inactive: Potency [1] | Potency [2] | activity change, negative = inhibition [3] 0.85% [at 11.6 µM]

C=CC1(C)CC(O)C2(CCC3C(C)(C(=O)O)CCCC3(C)C2=O)C1 (stereo unspecified)
inactive: Potency [1] | Potency [2] | Potency [3]

CN1C(=O)c2ccccc2NC(=O)[C@]12O[C@@H]2c1cccc(O)c1
inactive: Potency [1] | Potency [2] | Potency [3]

CCn1cc(C2=NOC(C(=O)Nc3c(C)n(C)n(-c4ccccc4)c3=O)C2)c(C)n1 (stereo unspecified)
inactive: Potency [1] | Potency [2] | Potency [3]

CC(=O)OCC1=C[C@H](O)[C@@H]2C(C(=O)O)=CO[C@@H](O[C@@H]3O[C@H](CO)[C@@H](O)[C@H](O)[C@H]3O)[C@H]12
inactive: Potency [1] | Potency [2] | Potency [3]

N#CCc1ccc(O)cc1O[C@@H]1O[C@H](CO)[C@@H](O)[C@H](O)[C@H]1O
inactive: Potency [1] | Potency [2] | Potency [3]

C[C@@H]1O[C@@H](OC[C@H]2O[C@@H](OCCc3ccccc3)[C@H](O)[C@@H](O)[C@@H]2O)[C@H](O)[C@H](O)[C@H]1O
inactive: Potency [1] | Potency [2] | Potency [3]

COc1cc2c(cc1OC)CN(C(=O)[C@@H](NCc1ccncc1)C(C)(C)C)CC2
inactive: Potency [1] | Potency [2] | Potency [3]

CC1CCC2C(C)(C)C(O)CCC2(C)C12Cc1c(O)cc3c(c1O2)CN(C(CCC(N)=O)C(=O)O)C3=O (stereo unspecified)
inactive: Potency [1] | Potency [2] | Potency [3]

COc1cc(C/C(=C/NC(C)=O)N(CC(=O)Cc2ccccc2)C(C)=O)cc2c1OCO2
inactive: Potency [1] | Potency [2] | Potency [3]

OC[C@H]1O[C@@H](n2cnc3c2NC=NC[C@H]3O)C[C@@H]1O
inactive: Potency [1] | Potency [2] | Potency [3]

COC(=O)C1C(CC(C)=O)C=CC(O)C12Oc1cc(C)cc(O)c1C2=O (stereo unspecified)
inactive: Potency [1] | Potency [2] | Potency [3]

CC(C)CC1(C(=O)OCc2ccc(O[C@@H]3O[C@H](CO)[C@@H](O)[C@H](O)[C@H]3O)cc2)CC(=O)OC(C(=O)O)CC(=O)OCC2OC(O1)C(OC(=O)/C=C/c1ccc(O)cc1)C(O)C2O (stereo partly specified)
inactive: Potency [1] | Potency [2] | activity change, negative = inhibition [3] 3.35% [at 11.6 µM]

CC(C)CNC(=O)/C=C/CCCCc1ccc2c(c1)OCO2
inactive: Potency [1] | Potency [2] | Potency [3]

O=C(CCCCc1ccc2ccccc2c1)C(F)(F)F
inactive: Potency [1] | Potency [2] | Potency [3]

COC1(CC(C)C)NC(=O)C(O)(Cc2ccccc2)NC1=O (stereo unspecified)
inactive: Potency [1] | Potency [2] | Potency [3]

CC[C@H]1OC(=O)[C@H](C)[C@@H](O[C@H]2C[C@@](C)(OC)[C@@H](O)[C@H](C)O2)[C@H](C)[C@@H](O[C@@H]2O[C@H](C)C[C@H](N(C)C)[C@H]2O)[C@@](C)(O)C[C@@H](C)[C@@H]2N[C@@H](COCCOC)OC([C@H]2C)[C@]1(C)O
inactive: Potency [1] | Potency [2] | Potency [3]

CC(C)C1=CC2=CCC3[C@](C)(CCC[C@@]3(C)C(=O)O)C2CC1=O (stereo partly specified)
inactive: Potency [1] | Potency [2] | Potency [3]

CC(=O)O[C@@H]1[C@@H](OC(=O)/C=C/c2ccccc2)[C@H](C)O[C@@H](O[C@H]2[C@@H]3C=CO[C@@H](O[C@@H]4O[C@H](CO)[C@@H](O)[C@H](O)[C@H]4O)[C@@H]3[C@@]3(CO)O[C@@H]23)[C@@H]1OC(C)=O
inactive: Potency [1] | Potency [2] | Potency [3]

C=C(C(=O)O)C1CCC(C)C2CCC(=O)OC2(C)C1 (stereo unspecified)
inactive: Potency [1] | Potency [2] | Potency [3]

CCCCN(CCCC)C(=O)CN1C[C@H](c2ccc3c(c2)OCO3)[C@@H](C(=O)O)[C@@H]1c1ccc(OC)cc1
inactive: Potency [1] | Potency [2] | Potency [3]

O=C(COc1ccc(Cl)cc1)NC1CCC(NC(=O)COc2ccc(Cl)cc2)CC1 (stereo unspecified)
inactive: Potency [1] | Potency [2] | Potency [3]

CCC(CC)n1ccc2c(C(=O)NCc3c(C)cc(C)[nH]c3=O)cc(C#N)cc21
inactive: Potency [1] | Potency [2] | Potency [3]

COC1CC(OC2CCC3(C)C(=CCC4C3CCC3(C)C(C(C)O)CCC43O)C2)OC(C)C1OC1OC(C)C(OC2OC(COC3OC(COC4OC(CO)C(O)C(O)C4O)C(O)C(O)C3O)C(O)C(O)C2O)C(OC)C1O (stereo unspecified)
inactive: Potency [1] | Potency [2] | outcome [3] inactive [at 11.6 µM]

O=C1[C@H](O[C@@H]2O[C@H](CO)[C@@H](O)[C@H](O)[C@H]2O)Oc2ccccc2N1O
inactive: Potency [1] | Potency [2] | Potency [3]

CN(NC(=O)CC(=O)NN(C)C(=S)c1ccccc1)C(=S)c1ccccc1
inactive: Potency [1] | Potency [2] | Potency [3]

CNC(=O)Nc1ccc(OC)c(NC(=O)NC(=O)c2cc(F)c(F)cc2Cl)c1
inactive: Potency [1] | Potency [2] | Potency [3]
